Here are results for 40 compounds from PubChem BioAssay (NCATS).

Structures are written as SMILES. “And” between values parts separate entries of the source, which are not always exact repeats. Equal values may be shown once. Inconclusive results are not listed. Entries that show only a call come without a potency. The source made the active and inactive calls. The call rests on the fitted dose curve; in most records, active means well fitted cell-killing curve with a large enough effect; inconclusive means small, poorly fitted or top-dose-only effect, or effect the other way; inactive means no such curve, though single readings can be large or run the other way.
Potency means the concentration at half of the fitted maximal effect.

A short description of the test: Viability qHTS for spleen associated tyrosine kinase inhibitor (SYKi) drug resistant MV4-11 cells (AID 1963824). Further: nearly all actives have a fitted effect of over 35% in size. To be noted: SYKi-resistant MV4-11 viability, CellTiter-Glo, 72 h; series mostly up to 45 µM. The source says:
Department of Medicine, Hematology/Oncology
University Hospital Frankfurt, Germany.
Trials have shown promising clinical activity of the selective SYK inhibitor entospletinib in patients with high expressing HOXA9/MEIS1 acute leukemias. As the development of resistance mechanisms is a common problem in the use of targeted drugs, we performed a chemical library screen to identify drug sensitivities in SYK inhibitor resistant AML cells. […] Glucocorticoids are potent immunosuppressants which work in part by inhibiting the transcription of cytokine genes.
Described herein is a viability screen to look for activity in the SYK inhibitor drug resistant cell line against four NCATS compound libraries (MIPE 5.0, NPC, NPACT, and Kinase) totaling 11372 compounds. Active hits were reacquired for confirmation and further secondary assay testing.
SEQUENCE No. (e.g., 1, 2, 3, etc.); […] (e.g., Cells, Incubation, Reagent, etc.); VALUE; DESCRIPTION.
1; Media; 2uL; white, solid-bottom Corning assay plate.
2; Compounds; 23nL; Echo acoustic dispenser.
3; Cell; 5uL; 500 cells per well.
4: Incubation; 72hr; 37 C, 5% CO2, 95% humidity.
5; Reagent; 3uL; CellTiter-Glo reagent (Promega).
6; Incubation; 10min; room temperature.
7; Detection; Luminescence; ViewLux plate reader (PerkinElmer).
NOTES (numbers refer to Sequence numbers above
1. Quantitative high-throughput screening (qHTS) of small molecule compounds was conducted on drug resistant SYKi MV4-11 cell line.
2. Twenty-three nanoliter of small molecule compounds were added to each assay plates using the Echo acoustic dispenser (Beckman Coulter).
3. Cells were seeded into the assay plates at a final density of 500 cells in 5uL of media per well using the Multidrop Combi dispenser.
4. Plates were covered with stainless steel gasketed lids and incubated for 72 hours at standard cell culture conditions.
5. Viability was assessed by adding 3uL of CellTiter-Glo detection reagent (Promega).
6. Plates were covered with gasket lids and incubated for 10 minutes at room temperature.
7. Luminescence was measured on a ViewLux plate reader (PerkinElmer).
Take `O=C(/C=C/c1ccc(O)cc1)OCC1OC(O)C(OC2OC(CO)C(O)C(O)C2O)C(O)C1O` (stereo not given): the Potency entry was “inactive”.

Take `Cc1ccc(C)c(NC(=O)CNS(=O)(=O)c2ccc3[nH]c(=O)oc3c2)c1`: the Potency result was “inactive”.

Consider `NC1CCC(Nc2cc(-c3cccc(NCc4cccc(F)c4)n3)c(Cl)cn2)CC1` (stereo not given), for which the Potency is 0.116 µM (active).

Turning to `CC[C@]12C=CCN3CC[C@@]4(c5cc([C@@]6(C(=O)OC)CC7C[C@@H](C(C)(F)F)CN(Cc8c6[nH]c6ccccc86)C7)c(OC)cc5N(C)[C@H]4[C@@](O)(C(=O)OC)[C@@H]1OC(C)=O)[C@@H]32` (stereo not given in full), the Potency was 0.105 µM (active).

`CC1=C(C(=O)Nc2cc(Cl)ccc2Cl)C(c2ccco2)C2=C(CCCC2=O)N1` (stereo not given): the Potency was 16.4 µM (active).

On to `Nc1ncnc2c1c(-c1cccc(OCc3ccccc3)c1)cn2C1CC(CN2CCC2)C1` (stereo not given), for which the Potency is 0.92 µM (active).

Turning to `COC(=O)Nc1nc2ccc(C(=O)c3cccs3)cc2[nH]1`, the Potency is 42.2 nM (active) and 118 nM (active).

In the case of `CC(C)c1nc(N(C)S(C)(=O)=O)nc(-c2ccc(F)cc2)c1/C=C/[C@@H](O)C[C@@H](O)CC(=O)O`, the Potency is 2.91 µM (active).

For the compound `CC(C)C(NC(=O)c1ccc(O)cc1)C(=O)N1CCCC1C(=O)Nc1c(O)cccc1C(=O)O` (stereo not given), the Potency entry was “inactive”.

Take `CC(C)Oc1ccc(-c2nn([C@@H](C)c3oc4ccc(F)cc4c(=O)c3-c3cccc(F)c3)c3ncnc(N)c23)cc1F`: the Potency is 11.8 µM (active).

For `Cc1nc2n(c(=O)c1CCN1CCC(c3noc4cc(F)ccc34)CC1)CCCC2`, the Potency entry was “inactive”.

Regarding `CCOC(=O)C(O)c1ccccc1` (stereo not given), the Potency result is “inactive”.

Turning to `Cc1cc(C2CCCCC2)n(O)c(=O)c1`, the Potency is 2.59 µM (active) and 3.35 µM (active) and 3.72 µM (active).

As to `O=C1c2ccccc2-c2c(NCCc3ccccc3)c(=O)[nH]c3cccc1c23`, the Potency was 23.1 µM (active).

In the case of `COc1ccc(C(=O)NCc2cc(C(C)C)no2)cc1OC1CCN(C)CC1`, the Potency result was “inactive”.

Turning to `O=C(Nc1ccc(OC(F)(F)Cl)cc1)c1cnc(N2CC[C@@H](O)C2)c(-c2ccn[nH]2)c1`, the Potency is 6.61 µM (active).

As to `C=C1C(=O)O[C@@H]2C(OC(=O)/C(C)=C\C)/C(C)=C\C(=O)/C=C(\C)C[C@H](O)[C@@H]12` (stereo not given in full), the Potency was 1.01 µM (active).

Turning to `CC1CCC2C(C)(C)C(O)CCC2(C)C12Cc1c(O)cc3c(c1O2)CN=C3N` (stereo not given), the Potency entry was “inactive”.

In the case of `COC(=O)[C@H](O)[C@H]1C(C)(C)[C@H](OC(=O)C(C)C)[C@@]2(O)C(=O)[C@]1(C)C1CC[C@]3(C)C(CC(=O)O[C@H]3c3ccoc3)[C@]13O[C@@H]32` (stereo not given in full), the Potency result was “inactive”.

For `COC(=O)c1cccnc1`, the Potency entry was “inactive”.

`CC(=O)O[C@H]1CC(C)(C)CC2[C@@]13[C@H](O)C[C@]1(C)[C@@]2(CCC2[C@@]4(C)CC[C@H](O[C@@H]5OC[C@H](O[C@@H]6O[C@H](CO)[C@@H](O)[C@H](O)[C@H]6O[C@@H]6OC[C@@H](O)[C@H](O)[C@H]6O)[C@H](O)[C@H]5O[C@@H]5O[C@H](CO)[C@@H](O)[C@H](O)[C@H]5O)C(C)(C)C4CC[C@]21C)O[C@@H]3O` (stereo not given in full): the Potency was 0.778 µM (active).

Consider `C/C=C/C=C/C(=O)O[C@@H]1C=C2COC(=O)[C@]2(O)[C@@]2(C)CCCC(C)(C)[C@H]12`, for which the Potency was 16.1 µM (active).

For the compound `O=C(O)CCCC[C@@H]1SC[C@@H]2NC(=O)N[C@@H]21`, the Potency entry was “inactive”.

In the case of `Cc1ncc(NC(=O)c2cccc(C(F)(F)F)c2)cc1-c1cnc(OC2CCOCC2)c(N2CCOCC2)c1`, the Potency was 5.9 µM (active).

As for `O=C(NCc1cccc(O)c1)c1cc2cc(F)ccc2[nH]1`, the Potency is 13 µM (active).

Take `CO[C@@]12[C@H](COC(N)=O)C3=C(C(=O)C(C)=C(N)C3=O)N1C[C@@H]1N[C@@H]12`: the Potency is 0.0742 µM (active).

Regarding `COC(=O)C1=C(C)NC(C)=C(C(=O)OCCN2CCN(C(c3ccccc3)c3ccccc3)CC2)C1c1cccc([N+](=O)[O-])c1` (stereo not given), the Potency was 6.68 µM (active).

Regarding `C=C(C)C(=O)OCC(O)CO` (stereo not given), the Potency result was “inactive”.

Regarding `COc1nc(C)cnc1NS(=O)(=O)c1cccnc1-c1ccc(-c2nnco2)cc1`, the Potency result is “inactive”.

On to `C=C(CCO)C(=O)OCC1OCC(OC(=O)C(=C)CCO[C@@H]2O[C@H](CO)[C@@H](O)[C@H](O)[C@H]2O)C(O)C1O` (stereo not given in full), for which the Potency entry was “inactive”.

`CN1C(=O)[C@@H](NC(=O)c2n[nH]c(Cc3ccccc3)n2)COc2ccccc21`: the Potency entry is “inactive”.

As to `Cc1cccc(Oc2cnc(=O)[nH]c2)c1`, the Potency entry is “inactive”.

On to `COc1ccc(C(=O)O[C@H]2C=COC=C3C=C4C(=O)N(C)C(=S)C(=O)N4[C@@H]32)cc1Oc1cc(C=O)ccc1O`, for which the Potency is 2.24 µM (active).

On to `CC1CCC2C(C)(C)C(O)CCC2(C)C12Cc1c(O)cc3c(c1O2)CN(C(CCC(N)=O)C(=O)O)C3=O` (stereo not given), for which the Potency result is “inactive”.

As to `OC[C@@]1(O)CO[C@H](OC[C@H]2O[C@@H](OCCc3ccccc3)[C@H](O)[C@@H](O)[C@@H]2O)[C@@H]1O`, the Potency entry was “inactive”.

As for `CC(C)C(=O)Oc1ccc(CO)cc1[C@H](CCN(C(C)C)C(C)C)c1ccccc1`, the Potency result was “inactive”.

Turning to `CC(=O)O[C@H]1C[C@@H]2CC[C@@H]3[C@H](CC[C@@]4(C)[C@H]3C[C@H]([N+]3(C)CCCCC3)[C@@H]4OC(C)=O)[C@@]2(C)C[C@@H]1N1CCCCC1`, the Potency result was “inactive”.

Turning to `O=C1OC(/C=C/c2ccccc2)=NC/1=C\c1cccnc1`, the Potency result is “inactive”.

As to `Cc1[nH]c(=O)c(C#N)cc1-c1ccncc1`, the Potency result is “inactive”.

Regarding `C=C1C(=O)O[C@@H]2/C=C(\C)CC/C=C(\C)CC[C@@H]12`, the Potency was 2.59 µM (active).
